Consider 90 compounds from PubChem BioAssay AID588501 (NMMLSC, 2011).

Molecules are shown by their SMILES. Hit rate of the full screen: of about 360,000 compounds, about 420 (0.12%) were called active. This is one part of a sample in which actives are shown more often than they occur. A number with no mark means an inactive call. No stated cut-off is given here; in the data, active means inhibition above about 30%; inconclusive means no clear call, values can overlap the other calls; inactive means below that.

This assay deals with Lethal factor (Bacillus anthracis) (UniProt P15917). Briefly: anthrax lethal factor cleavage blockers – biochemical, multiplex microsphere, MLPCN library, primary screen (AID 588501). Further: plate controls were buffer without enzyme for full effect and enzyme alone for no effect. The following applies: multiplex microsphere protease cleavage assay, LF; at 10 µM; active compounds read high.
Chain of Lethal factor (Bacillus anthracis) (P15917 whole entry, looked up): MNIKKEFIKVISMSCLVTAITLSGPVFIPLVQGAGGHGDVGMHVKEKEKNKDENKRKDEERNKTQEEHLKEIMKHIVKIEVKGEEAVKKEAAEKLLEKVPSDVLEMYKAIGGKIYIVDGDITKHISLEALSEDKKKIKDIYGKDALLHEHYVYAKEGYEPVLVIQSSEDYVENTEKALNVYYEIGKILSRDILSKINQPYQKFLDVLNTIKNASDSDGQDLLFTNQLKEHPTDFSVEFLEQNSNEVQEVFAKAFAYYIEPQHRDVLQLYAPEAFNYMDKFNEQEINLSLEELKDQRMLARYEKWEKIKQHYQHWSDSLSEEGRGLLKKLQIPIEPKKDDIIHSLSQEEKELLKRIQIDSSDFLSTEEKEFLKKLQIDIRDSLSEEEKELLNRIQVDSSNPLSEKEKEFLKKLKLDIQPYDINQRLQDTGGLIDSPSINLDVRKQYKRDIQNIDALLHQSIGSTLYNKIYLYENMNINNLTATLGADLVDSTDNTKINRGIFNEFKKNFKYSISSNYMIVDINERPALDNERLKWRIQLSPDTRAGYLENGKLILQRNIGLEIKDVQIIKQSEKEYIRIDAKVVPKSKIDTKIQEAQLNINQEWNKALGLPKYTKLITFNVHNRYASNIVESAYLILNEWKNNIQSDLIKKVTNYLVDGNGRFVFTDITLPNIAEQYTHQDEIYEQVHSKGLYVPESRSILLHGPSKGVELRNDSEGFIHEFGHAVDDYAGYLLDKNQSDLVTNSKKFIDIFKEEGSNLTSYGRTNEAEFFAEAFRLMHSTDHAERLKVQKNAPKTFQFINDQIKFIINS
Turning to `CCOC(=O)N1CCN(C(=O)c2ccc3c(=O)n(CCc4ccc(OC)c(OC)c4)c(=O)[nH]c3c2)CC1`, the inhibition was -2.6%. The result for `Cc1ccccc1N1CCN(C2CCCN(C(=O)c3ocnc3C)C2)CC1` (stereo not given) reads -3.3%; that for `CCC(CC)C(=O)Nc1cc(C(=O)OC)cc(C(=O)OC)c1`, -1.3%. The result for `COc1ccc(N(CC(=O)NCCSCc2cccc(Cl)c2)S(C)(=O)=O)cc1` reads 34.3% (active). The result for `Nc1cccc(-c2cncc(N3CCN(Cc4ccccn4)CC3)n2)c1` reads -2.8%; that for `COc1cc(NC(=O)CSc2nnc3ccc(-c4ccncc4)nn23)cc(OC)c1`, -3.6%. As for `CC(=O)Nc1ccc(S(=O)(=O)NCC(=O)OCC(=O)c2ccc[nH]2)cc1`, the inhibition was 4.9%.

As to `CCOC(=O)c1ccc(NC(=S)N2CCN(c3ccccn3)CC2)cc1`, the inhibition was -15.7%. `CNC(=O)c1c(NC(NC(=O)c2ccco2)C(=O)c2ccc(Cl)cc2)sc2c1CCCC2` (stereo not given): the inhibition was -4.6%. Then `O=C(CC(c1ccccc1)c1cc(Cl)ccc1O)NCCN1CCOCC1` (stereo not given), with -5.6%; and `COc1ccccc1CNC(=O)c1cc(-c2cc(F)ccc2OC)n[nH]1`, with -4.6%. For the compound `COc1ccc(CN2CC(C(=O)NCCN3CCN(c4ccccc4F)CC3)CC2=O)cc1` (stereo not given), the inhibition was -1.5%. The result for `COc1ccc2[nH]c(=O)c(C3c4cc(OC)c(OC)cc4CCN3C(=O)c3ccco3)cc2c1` (stereo not given) reads -1.5%; that for `COc1ccc(-n2c(O)c(C=NCC(c3ccco3)N3CCCC3)c3ccccc3c2=O)cc1OC` (stereo not given), 0%; that for `COc1cc(C(=O)NCc2ccc3c(c2)cc(C)n3C)cc(OC)c1OC`, 34.6% (active). Regarding `OC(c1ccc(Cl)cc1)C(CN1CCOCC1)c1ccccc1` (stereo not given), the inhibition was 40.7% (active).

`CC1CCN(CC(=O)Nc2nccs2)CC1`: the inhibition was -13.6%. `Cc1cccc(C)c1NC(=O)CNC(=O)c1ccc(N2CCOCC2)c([N+](=O)[O-])c1`: the inhibition was -3%.

For the compound `CC(C)N(C(=O)Cn1cc(SCC(=O)N2CCCC2)c2ccccc21)C(C)C`, the inhibition was -0.2%. In the case of `O=C1N[C@@H](Cc2ccccc2)C(=O)N2[C@@H]3N(S(=O)(=O)c4ccc(F)cc4)c4ccccc4[C@]3(Br)C[C@@H]12`, the inhibition was -0.7%.

As to `CN1/C(=c2/s/c(=C3/C(=O)N(c4ccccc4)NC3=Nc3ccccc3)n(C)c2=O)C(C)(C)c2ccccc21`, the inhibition was -14.6%. In the case of `CN1C(=O)/C(=C\c2ccc(-c3ccccc3)o2)SC1=S`, the inhibition was 30.1% (active). The result for `CC(=O)Nc1ccc(NC(=O)c2ccc3c(c2)C(=O)N(c2ccccc2C)C3=O)cc1` reads 0.3%; that for `CCn1c(CSc2nncn2-c2ccc(OC)cc2)nc2cc(S(=O)(=O)N(C)C)ccc21`, -15%. Then `CCc1ccc(NC(=O)CS(=O)CC(=O)NCCCc2ccccc2)cc1` (stereo not given), with -1.4%. Then `O=C(COc1ccc2c(C(F)(F)F)cc(=O)oc2c1)Nc1ccc2c(c1)OCCO2`, with -1.9%; and `CCOCC(=O)NCc1ccc2c(c1)cc(C)n2C`, with -2.3%.

`Cc1ccc(CSCC2Nc3ccc(C(=O)N4CCN(c5ccc(F)cc5)CC4)cc3NC2=O)cc1` (stereo not given): the inhibition is -0.9%. The result for `COc1cc(/C=C2\SC(=O)NC2=O)ccc1OCc1ccc(Cl)nc1` reads 0.2%; that for `CCC1CCc2c(sc(NC(C)=O)c2C#N)C1` (stereo not given), 2.5%; that for `CC(=O)NCCC(=O)Nc1cc(S(=O)(=O)N2CCCCC2)ccc1Oc1cccc(C)c1`, -3.6%. As for `O=C(NCc1ccncc1)C(=O)NCC1OCCN1S(=O)(=O)c1ccc(Br)cc1` (stereo not given), the inhibition is -6.7%. Take `COc1ccc(C2c3[nH]c4ccccc4c3CCN2CCCn2cccn2)cc1C` (stereo not given): the inhibition is 1.2%. Then `COC(=O)C[n+]1cccc2ccccc21`, with 29.8% (active); and `Cc1ccc(-c2csc(N3CCN(c4cc5c(cc4Cl)nc(-c4ccncc4)n5CCOCCO)CC3)n2)cc1`, with -0.9%; and `O=C(O)c1ccc(N/N=C/c2ccc3ncccc3c2)cc1`, with -1.5%. For `Cc1cc(C)c(NC(=O)CN2CCCCCC2)c(C)c1`, the inhibition is -3.3%. As to `O=C(COc1ccc(S(=O)(=O)N2CCCC2)cc1[N+](=O)[O-])N1CCCCC1`, the inhibition was -2.5%. With `CCOC(=O)[C@H]1[C@H]2COc3ccc(C)cc3[C@@H]2N2C(=O)CN(Cc3ccc(F)cc3)C(=O)[C@@]12C`, the inhibition was -3.6%. Then `CCOc1cc(/C=C(/C#N)c2ccc(Cl)cc2)cc(Cl)c1OCC(=O)O`, with 2.5%; and `CN1CCc2nc(SC(C(=O)O)c3ccccc3)c(C#N)c(-c3cccs3)c2C1` (stereo not given), with -13.7%; and `Cc1ccc(NC(=O)CSCC(=O)N2CCOCC2)cc1`, with -4.8%. Take `Cc1c(Cl)c([N+](=O)[O-])nn1CC(=O)NCC1CCCO1` (stereo not given): the inhibition is -2.9%. Consider `Brc1ccc2ncnc(NCc3cccnc3)c2c1`, for which the inhibition was 42.4% (active). Take `CCn1c(SCC(=O)Nc2ccc(C)cc2)nc2nc3c(cc2c1=O)CCCC3`: the inhibition was -5.9%.

Take `COc1ccc(C2=NS(=O)(=O)N(C)C(C(=O)N3CCCCC3)=C2)cc1`: the inhibition was -0.5%. The result for `Cc1ccc(C(=O)O)cc1-c1ccc(/C=C2\SC(=O)N(CC(=O)Nc3ccc4c(c3)OCO4)C2=O)o1` reads -2.8%; that for `COC(=O)C1(C(=O)OC)C/C=C\CN(S(=O)(=O)c2ccccc2[N+](=O)[O-])CCC1`, -1.4%; that for `Cc1cc(S(=O)(=O)NC2CCCC2)ccc1-n1cnnn1`, 35.6% (active). Turning to `CN(C(=O)c1cccc(NC(=O)Cc2cccc([N+](=O)[O-])c2)c1)C1CCCCC1`, the inhibition was 2.5%.

For `O=C(NCc1ccccc1)C1C(=O)N(Cc2ccccc2)C(=O)C1C1(O)CCCC1` (stereo not given), the inhibition was 1.3%. For the compound `COCCNc1ncnc2c1nc1n2CCCC1`, the inhibition was 0.3%. With `O=C(/C=C(O)/C=C/c1ccc(O)cc1)/C=C/c1ccc(O)cc1`, the inhibition is 31.4% (active). As to `CNC[C@H]1Oc2c(NC(=O)C3CCCCC3)cccc2C(=O)N([C@H](C)CO)C[C@@H]1C`, the inhibition was -2.2%.

Consider `NS(=O)(=O)c1ccc(-c2ccc(/C=C3\SC(=O)NC3=O)o2)cc1`, for which the inhibition is -4.1%.

On to `N#CC(Cc1cc2ccccc2n1S(=O)(=O)c1ccccc1)OCc1ccccc1` (stereo not given), for which the inhibition is -10.4%. Then `O=C(CNC(=O)c1ccccc1F)c1ccc(Br)cc1`, with 0.4%; and `OCC1(Cc2ccccc2C(F)(F)F)CCN(Cc2cccc3cnccc23)CC1`, with -3.3%; and `CCN(CC(=O)Nc1ccccc1C(F)(F)F)C(=O)CSCc1c(C)noc1C`, with 2.2%.

`C#CCNC(=O)[C@H](Cc1ccc(C(=O)c2ccccc2)cc1)NC(=O)OC(C)(C)C`: the inhibition is -1%.

Take `CCCCC(CC)CNC(=O)C(=O)C1C(=O)Nc2ccccc21` (stereo not given): the inhibition was -2.2%. Then `CCC(=O)N1Cc2cc(C(=O)NCc3cccc(F)c3)nc(-c3cccc(C4=CCCC4)c3)c2[C@H]1CCO`, with -8.3%; and `O=S(=O)(Nc1cccc(-n2cnnn2)c1)c1cnc(Cl)c(Cl)c1`, with 1.8%; and `Cc1ccc2c(c1)C(O)(CC(=O)c1cccnc1)C(=O)N2` (stereo not given), with -1.9%.

On to `CC(=O)OCCN(CCCn1c(-c2ccncc2)nc2ccccc21)c1nc(-c2ccc(C)cc2)cs1`, for which the inhibition is 41.1% (active). For the compound `COc1ccc([C@H]2CC(=O)C[C@@H](CCn3cc(CC4CCCC4)nn3)O2)cc1`, the inhibition is -2.3%. On to `Cc1cc(Br)ccc1NC(=O)CN(C)C(=O)CN1C(=O)NC2(CCCC2)C1=O`, for which the inhibition is 1.3%. Then `O=C(NNC(=O)c1ccccc1[N+](=O)[O-])Nc1ccccc1C(F)(F)F`, with -1.8%; and `CN(CC(=O)NCCc1ccccc1)S(=O)(=O)c1cnc[nH]1`, with -0.9%; and `C=CC[C@H](CC(=O)OC(C)(C)C)C(=O)OC[C@H]1CCCN1C(=O)[C@H](CC=C)CC(=O)N(CCO)Cc1ccccc1`, with 1.8%.

Regarding `CC(C)[C@@H](NC(=O)OC(C)(C)C)C(=O)NCC1CCC(C(=O)N[C@@H](Cc2ccccc2)C(=O)O)CC1` (stereo not given in full), the inhibition was 9%. As for `O=C(CN1CCOCC1)Nc1c(Cl)cc(Cl)cc1Cl`, the inhibition was 3.3%.

As for `CC1(C(=O)NS(=O)(=O)Cc2cccc(Cl)c2)CCN1C(=O)Cc1ccc(Cl)cc1Cl` (stereo not given), the inhibition is -5.7%. The result for `Cc1cc2nc(SCCN3CCOCC3)[nH]c2cc1C` reads 7.8%.

With `COc1ccc(N(CCC#N)S(=O)(=O)c2ccc(Cl)cc2)cc1`, the inhibition was -0.4%.

In the case of `COc1ccc(CC(=O)NC(C)c2ccc(Cl)c(Cl)c2)cc1S(=O)(=O)N1CCOCC1` (stereo not given), the inhibition is 1.2%. Then `COc1ccc(-c2[nH][nH]c(=O)c2NC(=O)c2ccc([N+](=O)[O-])cc2)cc1`, with 6.4%; and `COc1ccc(N2CCN(C(=O)c3ccccc3NC(=O)C3=C(C)OCCS3)CC2)cc1`, with 1.2%. As for `O=C(NCC(c1ccco1)N1CCc2ccccc21)c1cccc(F)c1` (stereo not given), the inhibition is -3.6%. Then `COc1ccc(Br)cc1CNCCc1cccc(Cl)c1`, with 43.6% (active). The result for `OCC[C@H]1C[C@@H](O)[C@H](O)[C@@]2(OCCc3ccccc32)O1` reads 3.4%. The result for `O=C(COC(=O)CNC(=O)C1CCCCC1)Nc1cccc(F)c1` reads -8.5%; that for `Cc1ccc2cc(CCNC(=O)c3c(-c4ccccc4Cl)noc3C)c(=O)[nH]c2c1`, -10.3%; that for `COc1cc(-c2nc(S(=O)(=O)c3ccc(Cl)cc3)c(N(C)C)o2)cc(OC)c1OC`, 0%. As to `C/C=C/C(=O)Nc1nnc(C(C)C)s1`, the inhibition is -0.2%. Then `Cc1ccc(NC(=O)C2CCN(S(=O)(=O)c3ccc4c(c3)NC(=O)CO4)CC2)cc1C`, with 1.3%; and `Cc1nccn1-c1ccc(NC(=O)[C@H]2O[C@@H](n3cnc4c(N)ncnc43)[C@H](O)[C@@H]2O)cc1`, with 0.8%. With `COC(=O)c1ccc(CSc2nc3cc(Cl)ccc3o2)cc1`, the inhibition was -2.5%. For `O=C(Nc1cccc(F)c1)NC1CCCc2ccccc21` (stereo not given), the inhibition is 0.6%. In the case of `COCc1cc(=O)[nH]c(-c2ccc(C(F)(F)F)cc2)n1`, the inhibition is 13.9%.

What is called inhibition is the relative decrease from the control value, in per cent.
